Experimental findings from PubChem BioAssay are described below.

Broadly, the inhibition is the change of the read-out against control, counted positive when it falls.

Assay [1] can be described thus: protection against mutant huntingtin cytotoxicity, PC12 cells, LDH release (AID 1610). The conditions noted are these: PC12 mutant huntingtin toxicity, final LDH at 4 uM, stronger effect = lower value.
The nature of assay [2]: HD-MB03 medulloblastoma cell growth inhibition, synergistic combos for chromothripsis tumors, BGB or cisplatin IC20 combos (AID 1671455; in the data active = inhibition above about 83%;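 note: 0% = vehicle DMSO and 100% = high DMSO as cytotoxic control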). The conditions noted are these: HD-MB03 medulloblastoma cells, stronger effect = higher value.
Assay [3] can be described thus: UWB1.289 ovarian carcinoma cell growth inhibition, synergistic combos for chromothripsis tumors, BGB or cisplatin combos (AID 1671456; in the data active = inhibition above about 80%;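 note: cells exposed to compound for four days; 0% = vehicle DMSO and 100% = killing by high DMSO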). The settings on record: UWB1.289 ovarian carcinoma cells, stronger effect = higher value.
The nature of assay [4]: LFS_MB_2R medulloblastoma cell growth inhibition, synergistic combos for chromothripsis tumors, cisplatin combos (AID 1671457; in the data active = inhibition above about 80%;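 note: cells exposed to compound for four days before readout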). The conditions noted are these: LFS_MB_2R medulloblastoma cells, stronger effect = higher value.
The nature of assay [5]: UWB1.289_BRCA1 ovarian cancer growth, cell-based, BGB or cisplatin combinations (AID 1671459; in the data active = inhibition above about 80%). The conditions noted are these: UWB1.289 BRCA1 ovarian carcinoma, drug combinations, stronger effect = higher value.
A short description of assay [6]: human astrocyte viability loss, single and combined drugs, cytotoxicity control for chromothriptic childhood tumor combination screen, cell-based, BGB or cisplatin IC20 combos (AID 1671460; in the data active = inhibition above about 80%;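 note: cells exposed to compounds for 96 hours before viability readout; 0% = vehicle and 100% = killing control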). The settings on record: Human astrocytes, drug combinations, stronger effect = higher value.
A short description of assay [7]: circadian clock period modulators, cell-based, LOPAC library, luminescence reporter (AID 2774).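 Note: values are relative to mean of DMSO wells on each plate.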 The conditions noted are these: circadian reporter cells, at 7 µM, actives lie on both sides.
The target in assay [8] is ATP-dependent translocase ABCB1 (Homo sapiens) (UniProt P08183). As to the kind of experiment: MDR1 (ABCB1) efflux transporter inhibition, cell-based (AID 377; in the data active = fluorescence slope change above about 50%). The conditions noted are these: MDR1-expressing cells, fluorescent substrate accumulation slope; stronger effect = higher value; concentration not given here.
Assay [9] can be described thus: hESC survival regulators, cell-based (AID 493140).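 Note: cells exposed to compounds for four days before counting.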 The conditions noted are these: human embryonic stem cell survival screen; stronger effect = higher value.
Assay [10] can be described thus: kinase inhibitors against Plasmodium liver-stage infection, cell-based, known kinase inhibitor set, luminescence, hepatoma host viability (AID 624392).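 Note: infected cells incubated roughly two days before readout.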 The settings on record: Plasmodium liver stage in hepatoma cells, luciferase luminescence, concentration not given here; liver cell % of control: measured here: host liver cell viability; parasite % of control: stronger effect = lower value.

Setting [11] is: measured here: combo with BGB at IC20, at 0.5 µM.
Where [12] appears, read: measured here: combo with cisplatin at IC20, at 0.5 µM.
Where [13] appears, read: measured here: inhibition with BGB combination, at 0.05 µM.
Setting [14] is: measured here: inhibition with cisplatin combination, at 0.05 µM.
Where [15] appears, read: measured here: combination with cisplatin, at 0.5 µM.
[16] abbreviates: measured here: combination with cisplatin, at 5 µM.
Setting [17] is: BGB combination, concentration series, at 5 µM.
Where [18] appears, read: cisplatin combination, concentration series, at 5 µM.
The mark [19] stands for this setting: measured here: combo with BGB IC20, at 0.5 µM.
[20] abbreviates: measured here: combo with cisplatin IC20, at 0.5 µM.

“And” between values parts separate entries of the source, which are not always exact repeats. Identical values can stand only once. Results filed as inconclusive are left out. The source made the active and inactive calls. Unless noted, the rule behind the calls is not given here.

Chain of ATP-dependent translocase ABCB1 (Homo sapiens) (P08183 whole entry, looked up): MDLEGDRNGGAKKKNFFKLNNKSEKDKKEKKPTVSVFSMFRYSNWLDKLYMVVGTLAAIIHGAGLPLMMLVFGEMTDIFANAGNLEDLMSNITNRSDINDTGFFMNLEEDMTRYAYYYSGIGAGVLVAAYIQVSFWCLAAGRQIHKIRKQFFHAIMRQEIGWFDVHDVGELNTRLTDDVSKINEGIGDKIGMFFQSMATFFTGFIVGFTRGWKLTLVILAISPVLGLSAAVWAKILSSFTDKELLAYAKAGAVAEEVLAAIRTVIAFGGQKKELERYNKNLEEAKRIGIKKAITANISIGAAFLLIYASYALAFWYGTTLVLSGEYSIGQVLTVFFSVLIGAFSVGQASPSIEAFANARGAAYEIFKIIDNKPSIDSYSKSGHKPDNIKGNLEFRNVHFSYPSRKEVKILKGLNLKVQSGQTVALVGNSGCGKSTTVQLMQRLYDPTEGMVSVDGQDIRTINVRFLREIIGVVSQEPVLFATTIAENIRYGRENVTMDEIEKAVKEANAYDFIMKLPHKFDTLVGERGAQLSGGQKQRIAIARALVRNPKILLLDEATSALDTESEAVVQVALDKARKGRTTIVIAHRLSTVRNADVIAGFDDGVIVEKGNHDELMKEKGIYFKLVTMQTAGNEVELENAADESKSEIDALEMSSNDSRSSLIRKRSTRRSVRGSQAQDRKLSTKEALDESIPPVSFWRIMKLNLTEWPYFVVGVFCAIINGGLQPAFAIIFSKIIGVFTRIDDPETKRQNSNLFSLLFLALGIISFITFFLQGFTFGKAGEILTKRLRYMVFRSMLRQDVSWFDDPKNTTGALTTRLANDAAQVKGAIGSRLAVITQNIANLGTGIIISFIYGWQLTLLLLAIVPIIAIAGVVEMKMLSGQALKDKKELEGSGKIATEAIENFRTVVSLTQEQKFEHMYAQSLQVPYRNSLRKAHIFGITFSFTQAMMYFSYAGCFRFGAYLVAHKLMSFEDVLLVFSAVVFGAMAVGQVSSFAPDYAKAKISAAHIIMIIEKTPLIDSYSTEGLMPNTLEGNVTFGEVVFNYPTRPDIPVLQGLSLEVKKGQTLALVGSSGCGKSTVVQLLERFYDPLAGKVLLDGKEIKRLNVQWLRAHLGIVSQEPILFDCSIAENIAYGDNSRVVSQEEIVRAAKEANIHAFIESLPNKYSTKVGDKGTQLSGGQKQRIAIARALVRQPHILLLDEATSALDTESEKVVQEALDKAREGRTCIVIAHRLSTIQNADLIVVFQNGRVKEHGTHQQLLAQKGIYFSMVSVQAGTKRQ

`CC(=O)OCC(=O)[C@@]1(O)[C@H](C)CC2C3CCC4=CC(=O)C=C[C@]4(C)[C@@]3(F)[C@@H](O)C[C@@]21C` (some centres undefined) registered a normalised LDH release in [1] of 0.545.
`O=c1cc(-c2cccc3c2Sc2ccccc2S3)oc(N2CCOCC2)c1`: the inhibition was -12.6% (inactive) in assay [2] (at 0.5 µM); -13% in assay [2] (setting [11]); -6.59% in [2] (setting [12]); -9.95% (inactive) in assay [3] (at 0.5 µM); -28.4% in [3] (setting [13]); -10.7% in assay [3] (setting [14]). The inhibition was -22.3% (inactive) in assay [4] (at 0.5 µM); -27.3% in [4] (setting [15]); -42.7% in [4] (setting [16]); -14.2% in assay [5] (setting [17]); -17.9% (inactive) in assay [5] (at 0.5 µM); -3.21% in assay [5] (setting [18]). Moreover, the inhibition in [6] (at 0.5 µM) was -40.3% (inactive); in [6] (setting [19]), -56.7%; in assay [6] (setting [20]), -32.4%.
With `CCc1c2c(nc3ccc(O)cc13)-c1cc3c(c(=O)n1C2)COC(=O)[C@]3(O)CC`, the inhibition in assay [2] (at 0.5 µM) was 99.5% (active); in [2] (setting [11]), 99.5%; in assay [2] (setting [12]), 99.6%; in [3] (at 0.5 µM), 74.5% (inactive); in assay [3] (setting [13]) it was 31%; in [3] (setting [14]), 49.3%. Moreover, the inhibition in assay [4] (at 0.5 µM) was 13.2% (inactive); in assay [4] (setting [15]), 48.9%; in assay [4] (setting [16]), 61.9%; in assay [5] (setting [17]), 102%; in [5] (at 0.5 µM) it was 81.6% (active); in assay [5] (setting [18]), 105%. In addition, the inhibition in assay [6] (at 0.5 µM) is 90.1% (active); in assay [6] (setting [19]), 94.5%; in [6] (setting [20]), 87%.
As to `O=C(O)C1CCCN(CCC=C(c2ccccc2)c2ccccc2)C1` (centres undefined), the period change in assay [7] was 0.005 h (inactive).
As to `O=c1[nH]c(-c2ccc(C(F)(F)F)cc2)nc2c1CSCC2`, the inhibition in assay [2] (at 0.5 µM) is -8.71% (inactive); in assay [2] (setting [11]), -15.3%; in assay [2] (setting [12]) it was -8.24%; in assay [3] (at 0.5 µM) it was -2.17% (inactive); in assay [3] (setting [13]), -13.9%; in [3] (setting [14]), -26.3%. In addition, the inhibition in assay [4] (at 0.5 µM) was -7.37% (inactive); in [4] (setting [15]), -7.07%; in assay [4] (setting [16]), -6.53%; in assay [5] (setting [17]), -5.61%; in assay [5] (at 0.5 µM), 0.36% (inactive); in assay [5] (setting [18]), 7.32%. Besides, the figures for the inhibition in assay [6] (at 0.5 µM), in [6] (setting [19]) and in assay [6] (setting [20]) were -1.27% (inactive), 0.645% and -5.26%, respectively.
Turning to `CCCCC[C@H](O)/C=C/[C@H]1[C@H](O)CC(=O)[C@@H]1C/C=C\CCCC(=O)O`, the fluorescence slope change in [8] is 51% (active). For the same molecule, in assay [9], the survival was 66.5 (inactive).
For `CCC(C)N(C)C(=O)c1cc2ccccc2c(-c2ccccc2Cl)n1` (centres undefined), in assay [7], the period change was 0.03 h (inactive).
Consider `O=C(O)c1ccc(-c2c[nH]c3ncc(-c4ccccc4)cc23)cc1C1CCCC1`, for which, in [10], the liver cell % of control worked out at 92% and the parasite % of control is 0.113% (active).
As for `NC(=O)c1ccc2[nH]ccc2c1`, in [10], the liver cell % of control is 92.5% and 90.8% and 97.8%; the parasite % of control was 221% (inactive) and 164% (inactive) and 74.7% (inactive).
For the molecule `COc1cccc(-c2cc(=O)c3ccccc3o2)c1N`, the period change in [7] was -0.07 h (inactive). In assay [9], the survival is 106 (inactive).
For the molecule `O=C1Nc2ccc(I)cc2/C1=C/c1cc(Br)c(O)c(Br)c1`, in [7], the period change is -0.055 h (inactive). Besides, the survival in assay [9] was 109 (inactive).
Consider `CCOC(=O)C1=C(C)NC(=S)NC1c1cccc(O)c1` (centres undefined), for which the period change in assay [7] is 0.16 h (inactive).
Regarding `O=C1NC(=O)C(c2ccccc2[N+](=O)[O-])=C1Nc1ccc(O)c(Cl)c1`, in assay [7], the period change is 0.15 h (inactive).
Regarding `CS(=O)c1ccc(-c2nc(-c3ccc(F)cc3)c(-c3ccncc3)[nH]2)cc1` (centres undefined), in assay [10], the liver cell % of control was 87.6% and 90.6% and 97.1%; the parasite % of control was 20.8% (inactive) and 18.7% (inactive) and 25.5% (inactive).
Take `N#CC(=C(/N)Sc1ccccc1N)/C(C#N)=C(\N)Sc1ccccc1N`: in assay [9], the survival is 104 (inactive).
For `O=C1c2ccccc2-c2n[nH]c3cccc1c23`, the period change in [7] was 1.23 h (active). Moreover, the survival in [9] was 97.1 (inactive).
In the case of `COc1cc2c(cc1O)CC[C@@H]1[C@@H]2CC[C@]2(C)[C@@H](O)CC[C@@H]12`, the period change in assay [7] is -1.4 h (active).
Turning to `Cc1ccc(NC(=O)c2cccc(N(C)C)c2)cc1NC(=O)c1ccc(O)cc1`, the survival in assay [9] is 103 (inactive).
On the same count and under the same terms, under `Cc1ccc(S(=O)(=O)/C=C/C#N)cc1` stands 9.17 (inactive).
In the case of `Cc1cccc(C#Cc2ccccc2)n1`, the period change in assay [7] was 0.065 h (inactive).
